# PubChem BioAssay AID1508622 (National Center for Advancing Translational Sciences (NCATS), 2021)
# The source made the active and inactive calls. Where a call stands in place of a potency, no number is given. The call rests on the fitted dose curve; in most records, active means well fitted activation curve with a large enough effect; inconclusive means small, poorly fitted or top-dose-only effect; inactive means no such curve, though single readings can be large or run the other way.
# Assay: Confirmatory qHTS for Identification of Small Molecule Activators of Huntingtin-Antisense Promoter Activity
# Details: HEK293 HTT-AS promoter firefly luciferase reporter, 24 h; series mostly up to 57.5 µM
# Summary of the method: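 Plated reporter HEK293 cells (24 h) received library compounds at up to 57.5 uM final or 50 uM PTC124, incubated 24 h at 37C; firefly luciferase luminescence was then recorded with Dual-Glo reagent.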
# Potency means the concentration at half of the fitted maximal effect.
row,SMILES,Potency
1,CCn1c(SCc2ccc(F)cc2Cl)nc(=O)c2c(C(=O)OC)cc(C3CC3)nc21,inactive
2,Cc1noc2ncnc(NCc3cccc(Cl)c3)c12,inactive
3,Cc1cccc(S(=O)(=O)Nc2cccc(-c3ccc(N4CCCCC4)nn3)c2)c1,2.39 µM (active)
4,Cc1ccc(CN2CCCn3nc(C(=O)NCc4ccc(OC(C)C)cc4)cc3C2=O)cc1,inactive
5,COc1cccc(C(=O)NC(c2ccc(Cl)cc2)c2cc(Cl)c3cccnc3c2O)c1 (stereo not drawn),inactive
6,O=C(Nc1cccc(Cl)c1)c1ccc(F)c(S(=O)(=O)N2CCC3(CC2)OCCO3)c1,inactive
7,CCOc1ccccc1NS(=O)(=O)c1ccc2c(c1)CC(C)N2C(=O)C1CC1 (stereo not drawn),inactive
8,O=C(Nc1cccc(Cl)c1)c1c(NC(=O)C(F)(F)F)sc2c1CCCC2,inactive
9,O=C(Cn1c(=O)oc2cc(S(=O)(=O)N3CCCCCC3)ccc21)Nc1cccc(C(F)(F)F)c1,inactive
10,O=C1C2=C(Nc3ccccc3SC2c2ccc(C(F)(F)F)cc2)c2ccccc21 (stereo not drawn),inactive
11,COc1ccccc1N1CCN(C(=O)C2CCCN(S(=O)(=O)c3ccc4c(c3)CCCN4C(C)=O)C2)CC1 (stereo not drawn),inactive
12,COc1ccc(N2CCN(Cc3nc4c(c(=O)n(C)c(=O)n4C)n3C(C)C)CC2)cc1,inactive
13,O=C(Nc1ccc(S(=O)(=O)N(Cc2ccccc2)c2ccccc2)cc1)c1ccc(F)cc1,inactive
14,COc1ccc(N2CCN(C(CNC(=O)c3ccc(C)cc3)c3ccc4c(c3)OCO4)CC2)cc1 (stereo not drawn),inactive
15,COc1cccc(NS(=O)(=O)c2ccc3[nH]cc(C(=O)NCCc4ccc(C)cc4)c(=O)c3c2)c1,inactive
16,COc1ccc(-c2noc(CSc3nnc(-c4ccccc4)n3-c3ccc(F)cc3)n2)c(OC)c1,inactive
17,Cc1nc(Nc2n[nH]c3c2CN(C(=O)N[C@H](CN(C)C)c2ccccc2)C3(C)C)c2sccc2n1,inactive
18,COC[C@H](NC(=O)c1cnc(C)s1)C(=O)N[C@@H](COC)C(=O)N[C@@H](Cc1ccccc1)C(=O)[C@@]1(C)CO1,inactive
19,Cc1nc(-c2ccc(F)cc2)sc1CCNC(=O)c1ccc(C(C)(C)C)cc1,inactive

row,SMILES,Potency
1,O=c1cc(-c2ccccc2)oc2cc(O)cc(O)c12,26.9 µM (active)
2,CC1Cc2cc(S(=O)(=O)NCc3ccccc3)ccc2N1C(=O)C1CCC1 (stereo not drawn),inactive
3,Cc1ccc2nc(SCc3nc(-c4ccccc4C)no3)[nH]c2c1,inactive
4,CCOC(=O)c1oc2c(c1C)-c1nn(Cc3ccc(Cl)cc3)cc1CC2,inactive
5,CC(=O)Nc1cccc(NC(=O)CSc2nccn2Cc2ccccc2)c1,inactive
6,O=C(Nc1ccc(F)cc1F)N1CCN(c2ccc(Cl)c(Cl)c2)CC1,inactive
7,CCc1ccccc1N(C)C(=O)C1CCCN(c2ncnc3c2nc2n3CCCCC2)C1 (stereo not drawn),inactive
8,COC(=O)c1c(C)oc2ccc(N(C(=O)c3ccncc3)S(=O)(=O)c3cc(C)c(C)cc3C)cc12,inactive
9,COC(=O)C1CCN(S(=O)(=O)c2ccc(N3CCCCS3(=O)=O)cc2)CC1,inactive
10,O=C(Cn1cc(S(=O)(=O)Cc2ccccc2Cl)c2ccccc21)Nc1cccc(C(F)(F)F)c1,inactive
11,Cc1ccc(S(=O)(=O)Nc2cccc(-c3ccc(N4CCCCC4)nn3)c2)s1,1.51 µM (active)
12,Cc1ccc(-c2cc(N)n(Cc3cccc(Cl)c3)n2)cc1,inactive
13,O=S(=O)(NCCc1csc2nc(-c3ccccc3)nn12)c1ccc(Oc2ccccc2)cc1,inactive
14,CC(C)C[C@@H](C=O)NC(=O)[C@H](CC(C)C)NC(=O)[C@H](CC(C)C)NC(=O)OCc1ccccc1,inactive
15,CCOC(=O)C1=C(CN(C)Cc2ccccc2)NC(=O)NC1c1ccc(OC)cc1 (stereo not drawn),inactive
16,CCCCN1C(C(=O)c2ccccc2)=C(OC(=O)CC)c2ccccc2S1(=O)=O,inactive
17,CCCOCc1cc(CN2CCN(c3cccc(Cl)c3)CC2)c(O)c2ncccc12,inactive
18,CC(C)(C)C(=O)NCCc1nc2ccccc2n1CCCCOc1ccc(Cl)cc1,inactive
19,Cc1ccc(Cl)cc1N1CCN(C(=O)C2CCN(S(=O)(=O)c3ccc4c(c3)oc(=O)n4C)CC2)CC1,inactive
